HP1b chromo inh = HTS for Inhibitors of HP1-beta Chromodomain Interactions with Methylated Histone Tails; Chromobox protein homolog 1 (Homo sapiens), P83916; AID 540317, 2011; AlphaScreen HP1-beta / biotin-H3K9me3 peptide binding; 0.56% of 390,000 active; Potency, µM (series often up to 114 µM), for inactives: at the highest dose activity change, negative = inhibition, hits mostly inhibitors; further: nearly all actives have a fitted effect of over 70% in size
Target sequence (P83916 whole entry, looked up): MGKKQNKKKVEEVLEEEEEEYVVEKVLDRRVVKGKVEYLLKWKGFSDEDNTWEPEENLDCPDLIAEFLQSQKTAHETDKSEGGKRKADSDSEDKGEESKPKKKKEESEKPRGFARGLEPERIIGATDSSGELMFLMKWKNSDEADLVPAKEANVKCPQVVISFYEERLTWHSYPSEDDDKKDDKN
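HP1-beta protein (50 nM final) preincubated 30 min at room temperature with biotinylated H3(1-18)K9me3 peptide (50 nM) in PBS pH 7.4, 0.01% Tween-20, then compound added for 30 min. AlphaScreen streptavidin donor/nickel chelate acceptor beads (10 ug/mL final), 30 min dark, luminescence read.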
JMJD2A Tudor inh = qHTS Assay for Inhibitors of JMJD2A-Tudor Domain; AlphaScreen JMJD2A-Tudor / H3K4me3 peptide binding; AID 504339, 2011; 4.4% of 390,000 active; Lysine-specific demethylase 4A (Homo sapiens), O75164; Potency, µM (top dose mostly 114 µM), inactives show top-dose activity change, negative = inhibition, actives largely listed as inhibitors; further: on the % scale 0 is the no-effect control and ±100 the full control effect; nearly all actives have a fitted effect of over 50% in size
L3MBTL1 inh = qHTS Assay for the Inhibitors of L3MBTL1. Lethal(3)malignant brain tumor-like protein 1 (Homo sapiens), Q9Y468. AlphaScreen L3MBTL1–H3K9me1 peptide binding. Potency, µM (highest dose often 57.1 µM), without a hit: at the highest dose activity, negative = inhibition, actives largely listed as inhibitors. 0.66% of 230,000 active. AID 485360, 2010; further: on the % scale 0 is the no-effect control and ±100 the full control effect; nearly all actives have a fitted effect of over 60% in size
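AlphaScreen assay: L3MBTL1 (50 nM final) was preincubated 30 min at room temperature with biotinylated H3(1-15)K9me1 peptide (75 nM final), then 30 min with library compounds; streptavidin donor and nickel chelate acceptor beads (10 ug/mL final) added, 30 min dark.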
BAZ2B inh = qHTS Assay for Inhibitors of BAZ2B; Bromodomain adjacent to zinc finger domain protein 2B (Homo sapiens), Q9UIF8; AlphaScreen BAZ2B-H3K14Ac peptide displacement; Potency, µM (doses to about 114 µM), for inactives: at the highest dose activity change, negative = inhibition, hits mostly inhibitors; 4.4% of 360,000 active; further: on the % scale 0 is the no-effect control and ±100 the full control effect; nearly all actives have a fitted effect of over 60% in size
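Protein-peptide AlphaScreen: BAZ2B 50 nM, b-H3K14Ac 50 nM, 1x PBS pH 7.4 + 0.01% Tween-20. Preincubation 30 min RT; cpd 30 min RT (top 110 uM); beads 20 min RT, light-protected.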
G9a block = qHTS Assay for Inhibitors of Histone Lysine Methyltransferase G9a | Histone-lysine N-methyltransferase EHMT2 (Homo sapiens), Q96KQ7 | G9a H3K9 monomethylation, AlphaScreen, 2 h | Potency, µM (series often up to 102 µM), for the others: at the top dose activity, negative = inhibition, most hits filed as inhibitors | 8.8% of 350,000 active; further: on the % scale 0 is the no-effect control and ±100 the full control effect; nearly all actives have a fitted effect of over 75% in size
Target sequence (Q96KQ7 913-1193 limits assumed): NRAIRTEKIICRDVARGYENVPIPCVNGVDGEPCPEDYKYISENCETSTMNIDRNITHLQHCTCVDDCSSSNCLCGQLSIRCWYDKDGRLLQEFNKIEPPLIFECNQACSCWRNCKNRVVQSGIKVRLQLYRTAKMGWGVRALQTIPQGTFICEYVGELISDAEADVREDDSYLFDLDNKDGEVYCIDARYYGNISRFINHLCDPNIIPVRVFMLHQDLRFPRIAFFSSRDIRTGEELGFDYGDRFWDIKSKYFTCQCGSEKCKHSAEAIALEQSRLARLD
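Chemiluminescent proximity detection of H3K9 monomethylation, read after 10 min bead incubation in the dark. Reaction: 20 nM G9a, 500 nM biotin-H3K9 peptide, 20 uM SAM cofactor, 2 h, room temperature, following 15 min enzyme-compound preincubation.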
Sfp inh = qHTS Assay for Inhibitors of Bacillus subtilis Sfp phosphopantetheinyl transferase (PPTase); Potency, µM, for inactives: largest response in the series, negative = inhibition, usual class: inhibitors; Biochemical Sfp PPTase activity, qHTS; 4'-phosphopantetheinyl transferase ffp (Bacillus subtilis), Q9F4F7; 3.5% of 310,000 active;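 further: the enzyme is Sfp with the accession as filed and its product quenches rhodamine fluorescence; 0% = enzyme reaction without inhibitor and -100% = no enzyme wells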
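Compounds were incubated with enzyme (final 15 nM) for 15 min at room temperature before substrate addition started the reaction. Fluorescence at 525 nm excitation, 598 nm emission was recorded immediately and after 30 minutes.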
Numbers without * were called inactive; ? = inconclusive; nt = no result given; [ ] = another dose, or the depositor's remark. Rows were chosen to be rich in hits. Some 12% of all compounds tested hit in one or more screens of this group. The call rests on the fitted dose curve; in most records, active means well fitted curve in the direction sought with a large enough effect; inconclusive means small, poorly fitted or top-dose-only effect, or another doubt; inactive means no such curve, though single readings can be large; an effect the other way counts as inactive or inconclusive. Potency means the concentration at half of the fitted maximal effect.

SMILES	HP1b chromo inh	JMJD2A Tudor inh	L3MBTL1 inh	BAZ2B inh	G9a block	Sfp inh
COc1ccc(OC)c2sc(NC(=O)C(C)C)nc12	14%	-14%	-10%	-9%	-42%[59 µM]	-20%
COc1cc(C(=O)NC2CCCc3ccccc32)cc(OC)c1OC (stereo not given)	-3%	-13%	nt	0%	17%	27%
CCOc1ccc(CC(=O)NCCc2cnc[nH]2)cc1	3%	-10%	nt	1%	-8%	2%
O=c1c2cccnc2n(Cc2ccccc2F)c(=O)n1Cc1ccc(F)cc1	122%	23%	nt	41%	83%[59 µM]	nt
Cc1ccc(OCCOCCNC(C)C)c(Br)c1	?	10µM*	7%	56µM*	nt	-22%
COc1ccc(C(=O)N2CCC3(CCN(Cc4nccs4)CC3)CC2)cc1	nt	nt	nt	nt	-6%[12.7 µM]	10%
Cn1c(=O)[nH]c(Nc2ccc(F)cc2)c([N+](=O)[O-])c1=O	11%	?	9%	0%	22%[59 µM]	24%
COc1cc(NC(=O)C2CCN(S(=O)(=O)c3ccc4c(c3)CCCC(=O)N4)CC2)cc(OC)c1	13%	-10%	nt	5%[57.1 µM]	-29%[59 µM]	nt
COc1cccc(/C=N/N2C(=O)NC3(CCCCC3)C2=O)c1O	17%	-27%	nt	3%	16µM*	3%
O=C(CCn1c(=O)c2cccn2c2cccnc21)NCc1cccc(Br)c1	34%	-7%	nt	-13%	7%[59 µM]	nt
COc1ccccc1C(=O)N/C(=C\c1ccc(Br)cc1)C(=O)NCC(=O)O	11%	-7%	13%	7%	8%[59 µM]	11%
Cc1nc(Nc2ccc(Cl)cc2)c2oc3ccccc3c2n1	-6%[57 µM]	?	nt	-28%	2%[0.501 µM]	-10%
O=S1(=O)N=C(Oc2cccc(C(F)(F)F)c2)c2ccccc21	nt	-26%	nt	nt	nt	nt
O=C(O)c1ccc2cccnc2c1O	3%	10µM*	3%	25µM*	nt	20µM*
COc1cc(C(=O)O)nc(OC)n1	-6%	2.8µM*	nt	71µM*	?	-27%
CC1CCc2[nH]c3ccc(C(=O)N(C)CC(=O)Nc4ccccc4C(F)(F)F)cc3c2C1 (stereo not given)	-28%	50µM*	-9%	50µM*	17%[2.33 µM]	nt
CN1c2ccccc2C(C)(C)C12C=Nc1c(ccc3ccccc13)O2 (stereo not given)	0%	?	?	50µM*	nt	-94%
CCNc1ccc(S(N)(=O)=O)cc1[N+](=O)[O-]	-1%	0%	11%	-6%	3.5µM*	4%
COc1cc(NS(=O)(=O)c2ccc(N/C=C\C(=O)c3ccc(OC)c(OC)c3)cc2)nc(OC)n1	27%	-13%	-3%	-10%	?	-14%
Cc1cccc(NC(=O)c2ccccc2Br)n1	33%	-1%	nt	8%	22µM*	-8%
CC(NC(=O)c1sc2ncccc2c1-n1cccc1)c1ccccc1 (stereo not given)	8%[57 µM]	-30%	nt	-18%	6%[59 µM]	nt
Cc1ccc(NC(=S)N/N=C/c2cccn2Cc2ccccc2F)cc1	26%	?	nt	28µM*	?	-7%
O=C(CSc1nccn1Cc1ccco1)Nc1ccc(OC(F)(F)F)cc1	-1%[57 µM]	?	nt	?	-44%[59 µM]	nt
Cc1ccc(NC(=O)C2CCCN2S(=O)(=O)c2ccc3nc(-c4ccccc4)[nH]c3c2)cc1C (stereo not given)	19%	-32%	nt	79µM*	-34%[59 µM]	nt
O=C(NCCc1ccccc1)c1ccc(-c2ccccc2C(F)(F)F)o1	37%	25%	14%	-4%	50µM*	-30%
SMILES	HP1b chromo inh	JMJD2A Tudor inh	L3MBTL1 inh	BAZ2B inh	G9a block	Sfp inh
Cc1ccc(Cl)cc1NCc1nnc2n1CCCCC2	25%[57 µM]	-6%	nt	2%	3%[59 µM]	nt
Oc1ccc(NCc2ccc(OCc3ccccc3Cl)cc2)cc1	?	50µM*	nt	?	3.2µM*	nt
COC(=O)CCc1sc(Nc2ccc(OC)cc2)nc1-c1ccc(OC)cc1	-16%	?	nt	-34%	8.9µM*	nt
Cc1nn(Cc2ccc(C(=O)Nc3nccs3)cc2)c(C)c1Cl	32%	-28%	1%	-1%	45µM*	-24%
CCn1c(SCC(=O)Nc2nccs2)nnc1-c1ccc(C)cc1	22%	-20%	1%	2%	20%[59 µM]	4%
Cn1c(C(=O)Nc2ccc3c(c2)OCO3)cc2sccc21	-18%	?	-2%	-38%	32µM*	-5%
C/C(CCN1CCc2nc(-c3ccccc3)c(-c3ccccc3)cc2C1)=N\OC[C@@H](C)[C@H](OCc1ccccc1)C(C)C	13%	-27%	-3%	-22%	45µM*	0%

Screening results as filed in PubChem BioAssay.
